In article PMC4336329 (PLoS ONE, 2015):
Hit rate of the full screen: of about 310,000 compounds, about 2,200 (0.71%) showed an effect of 50% or more. The effect is printed as a negative number. Only a selection was taken, and strong results are over-represented in it overall.

target: human ether-à-go-go-related gene (hERG) potassium channel (human, UniProt Q12809); experiment: primary screen, population patch clamp on CHO cells stably expressing hERG; higher = less effect of the substance
Sequence (Q12809 whole entry, looked up): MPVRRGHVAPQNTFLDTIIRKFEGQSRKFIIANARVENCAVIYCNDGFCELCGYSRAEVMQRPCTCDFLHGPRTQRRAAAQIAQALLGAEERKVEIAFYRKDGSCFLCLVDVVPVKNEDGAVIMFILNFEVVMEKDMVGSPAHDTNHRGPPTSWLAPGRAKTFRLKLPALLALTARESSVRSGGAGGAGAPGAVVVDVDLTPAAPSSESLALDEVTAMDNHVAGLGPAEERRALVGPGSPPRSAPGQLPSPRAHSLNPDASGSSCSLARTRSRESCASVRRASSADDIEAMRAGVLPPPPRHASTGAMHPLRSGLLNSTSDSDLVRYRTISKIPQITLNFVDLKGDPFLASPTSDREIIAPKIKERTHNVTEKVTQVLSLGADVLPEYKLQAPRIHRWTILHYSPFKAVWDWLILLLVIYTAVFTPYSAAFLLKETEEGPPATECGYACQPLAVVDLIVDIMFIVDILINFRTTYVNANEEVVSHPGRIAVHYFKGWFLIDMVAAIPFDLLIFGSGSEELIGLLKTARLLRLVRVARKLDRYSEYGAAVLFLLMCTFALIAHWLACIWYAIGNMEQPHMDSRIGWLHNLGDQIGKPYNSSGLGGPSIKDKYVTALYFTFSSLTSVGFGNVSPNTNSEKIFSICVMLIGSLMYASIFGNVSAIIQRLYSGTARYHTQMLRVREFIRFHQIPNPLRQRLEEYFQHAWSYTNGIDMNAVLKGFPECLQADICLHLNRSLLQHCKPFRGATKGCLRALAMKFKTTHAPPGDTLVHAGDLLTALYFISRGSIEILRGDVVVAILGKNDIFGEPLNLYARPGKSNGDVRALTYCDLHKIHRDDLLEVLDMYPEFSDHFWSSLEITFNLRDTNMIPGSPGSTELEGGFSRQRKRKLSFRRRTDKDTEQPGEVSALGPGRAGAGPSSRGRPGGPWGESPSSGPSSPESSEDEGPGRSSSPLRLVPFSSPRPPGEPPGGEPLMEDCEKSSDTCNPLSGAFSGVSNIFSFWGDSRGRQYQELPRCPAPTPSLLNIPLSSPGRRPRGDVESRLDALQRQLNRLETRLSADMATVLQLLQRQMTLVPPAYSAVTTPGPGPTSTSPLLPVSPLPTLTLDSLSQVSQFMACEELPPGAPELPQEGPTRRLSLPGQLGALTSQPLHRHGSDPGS

SMILES	hERG current change (%, negative = inhibition) at 1uM [%]
CC1CCC/C(=C\Nc2ccc(C(=O)O)c(O)c2)C1=O (centres unmarked)	9.19
Cc1ccc(CN2CCN(Cc3ccc(-n4cccn4)cc3C)CC2CCO)cc1 (centres unmarked)	-83.8
CC(=O)N1CCN(c2ccc([N+](=O)[O-])cc2)CC1	-26
O=C(CCCCCBr)N1CCC(CC2CC(c3ccc(Cl)cc3)=NO2)(C(=O)NCC2CCCCC2)CC1 (centres unmarked)	-37.5
O=C(OCc1ccc(F)cc1)c1cc(S(=O)(=O)N2CCCCC2)ccc1N1CCOCC1	4.59
O=C(CCCN1C(=O)/C(=C/c2ccc3c(c2)OCO3)SC1=S)Nc1cccc(C(=O)O)c1	9.71
Cc1ccc(N=C2NC(=O)C(CC(=O)O)S2)cc1 (centres unmarked)	8.56
O=C(CCN1CCN(c2ccccc2F)CC1)Nc1ccc(F)cc1	14.4
CCc1nn(CC(=O)NCCCN2CCN(C)CC2)c(=O)c2cc3sccc3n12	5.53
CCCCN(C)C(=O)C1CCN(Cc2cccnc2)CC1	10.1
Cc1c(C)c2ccc(OC(C)C(=O)NC3CCN(Cc4ccccc4)CC3)cc2oc1=O (centres unmarked)	-17.2
COc1ccc(C(=O)NC2CCCCC2)cc1OC1CCN(C(C)C)CC1	-30.9
COc1ccc(N2CCN(CCCNC(=O)Nc3ccccc3)CC2)cc1	-50.5
COc1ccccc1N(CC(O)CN1CCCCC1)S(=O)(=O)c1ccc(C)cc1 (centres unmarked)	2.61
CCOC(=O)c1cc2c(=O)n3cccc(C)c3nc2n(Cc2ccco2)c1=NC(=O)c1ccccc1	0.671
C/C(N)=C(/C#N)C(=O)COC(=O)CCSc1ccccc1Cl	12.1
CCN(C(=O)c1cccs1)c1nc(-c2ccc(OC)cc2)cs1	13.4
COc1ccc(N2CCN(C(=O)c3cc(=O)c4cc(C)ccc4o3)CC2)cc1	-3.09
O=C(CN1CCN(CCC(=O)Nc2ccccc2F)CC1)Nc1ccc(F)cc1	-78.3
CC(C)=CCOc1ccc2c(C)c(CC(=O)N3C[C@H]4C[C@@H](C3)c3cccc(=O)n3C4)c(=O)oc2c1C	-18.5
CSc1ccc(C(=O)C2CCCN(Cc3cnc(SC)nc3)C2)cc1 (centres unmarked)	-33.7

SMILES	hERG current change (%, negative = inhibition) at 1uM [%]
COc1ccc(C(=O)Nc2ccccc2C(=O)Nc2ccc(C(=O)O)cc2)cc1	15
Cc1ccc(/C(O)=C2\C(=O)C(=O)N(CCN(C)C)C2c2ccccc2F)cc1 (centres unmarked)	-6.65
CCCCn1c(O)c(C(CC)=Nc2ccc(OC)cc2OC)c(=O)[nH]c1=O	4.73
CN1CC(C(=O)c2ccc([N+](=O)[O-])cc2)C(c2ccc(Cl)cc2)C1 (centres unmarked)	-77.1
Cc1cccc(OCC(=O)N2CCN(S(C)(=O)=O)CC2)c1	9.87
CCc1ccc(-c2nc(CN3CCC(C(=O)NCc4ccccc4OC)CC3)c(C)o2)cc1	-13.1
COc1ccc2[nH]c3c(=O)n(CCN4CCOCC4)cnc3c2c1	9.44
O=C(CCN1C(=O)C2C3C=CC(C3)C2C1=O)N1CCN(c2ccc([N+](=O)[O-])cc2)CC1 (centres unmarked)	-49.5
COC(=O)c1cc2ccsc2n1CC(=O)Nc1ccc(N(C)C)cc1	5.25
Cl.O=C(OC1CCN(CCCl)CC1)C(c1ccccc1)c1ccccc1	15.9
CN(C)c1ccc(N=C/C=C2\N(C)c3ccccc3C2(C)C)cc1	-84.7
CCOc1ccc(C2=CSC3=NCCN23)cc1[N+](=O)[O-]	-61
Cl.OC(COCc1ccccc1)CN1CCN(Cc2ccc3c(c2)OCO3)CC1 (centres unmarked)	-0.707
CC(C(=O)NC(N)=O)N1C(=O)NC(c2ccccc2)(c2ccccc2)C1=O (centres unmarked)	-0.156
Cc1ccc(Nc2nc(N)nc(CN3CCc4ccccc4C3)n2)cc1	-31.5
O=C(CSc1nc(C(F)(F)F)cc(=O)[nH]1)N1CCCCCC1	5.27
CCOC(=O)C1CCN(S(=O)(=O)c2ccc(Br)c(OCC)c2)CC1	0.854
O=C(CCS(=O)(=O)c1ccc2c(c1)NC(=O)CS2)NCCc1ccc(Cl)cc1	10
Cc1ccccc1S(=O)(=O)N1[C@@H](c2ccc(F)cc2)C(C(=O)O)=CC[C@H]1c1ccc(Cl)cc1	8.27
COc1cc2c(cc1OC)CN(CC(=O)Nc1ccc3c(c1)OCO3)CC2	14.5
O=C(COc1ccccc1)N(Cc1ccco1)c1ccc(O)cc1	8.59

SMILES	hERG current change (%, negative = inhibition) at 1uM [%]
Cc1ccc(S(=O)(=O)N(CC(O)CN2CCOCC2)c2cc(Cl)ccc2Cl)cc1.Cl (centres unmarked)	-2.22
Cc1ccc2oc(C(=O)NCC3CCOCC3)c(C)c2c1	10.3
COc1ccc(CN2CCCC(C(=O)c3ccc(Cl)cc3)C2)c(OC)c1 (centres unmarked)	-53.6
COc1ccccc1S(=O)(=O)Cc1ccc(C(=O)NCCN2CCCC2)o1	14.2
COc1cc(O)c(C(CCN2CCCC2)c2ccc3c(c2)OCO3)c(OC)c1 (centres unmarked)	-41.5
CCN(CC(=O)NCc1ccc(F)cc1)C(=O)Cc1ccc(OC)cc1	-37.8
COC(=O)c1cc(S(=O)(=O)NCC2CCN(Cc3ccc(C)cc3)CC2)c[nH]1	-63
Cc1sc2ncnc(SCC(=O)N3CCN(C(=O)c4ccco4)CC3)c2c1C	-67.3
Cc1ccc(S(=O)(=O)N2CCCC2CNC(=O)C(=O)NCCN2CCOCC2)cc1 (centres unmarked)	16.8
Cc1ccnc(NS(=O)(=O)c2cccs2)c1	12.9
CCN=C(NCC)SC1CC(=O)N(c2ccc(OCC)cc2)C1=O (centres unmarked)	7.6
O=C(c1ccc(OC2CCN(CCc3ccccc3)CC2)cc1)N1CCCC1	-1.63
Cc1ccc(NC(=O)COc2ccc3oc4c(c3c2)CCCC4)nc1	2.88
O=C(O)c1ccc(NCc2ccc3c(c2)OCO3)cc1	10.6
COc1cc2c(c(OC)c1OC)-c1c(cc(OC)c(OC)c1OC)C[C@](C)(O)[C@@H](C)C2	-58.4
O=C(c1cccc(Cl)c1)N1CCC(c2nc3ccccc3[nH]2)CC1	-0.145
COc1ccccc1NC(=O)/C=C1\SCC(=O)N1C	2.4
O=C(CN1CCN(C(=O)c2ccccc2F)CC1)Nc1ccc(Br)cc1	-56.5
OCCC1CN(Cc2cccc(-n3cccn3)c2)CCN1Cc1ccccc1 (centres unmarked)	-13.4
Cc1[nH]ccc(=O)c1OCc1c(F)cccc1Cl	12.8
O=C(CN1CCN(S(=O)(=O)c2ccc(Br)cc2)CC1)N/N=C/c1ccncc1	-51.8

SMILES	hERG current change (%, negative = inhibition) at 1uM [%]
CN1CC(=O)Nc2ccc([N+](=O)[O-])cc2C1=O	17.6
CCOC(=O)c1sc(NC(=O)CCN2CCN(C)CC2)c(C(=O)OCC)c1C	-15.3
O=C(c1ccc2c(c1)OCO2)C1CCCN(Cc2ccccn2)C1 (centres unmarked)	-13
CC(C)(C)NC(=O)c1c(F)c(F)c(F)c(F)c1F	4.34
Cc1ccc(CN2CCC(NC(=O)c3ccccc3)CC2)cc1	-52.8
COc1ccc(CCN=Cc2c(C)[nH]n(-c3ccc([N+](=O)[O-])cc3)c2=O)cc1OC	7
COc1cc2c(cc1OC)CN(c1nc(CN3CCCC3)nc3sc(C)c(C)c13)CC2	-22.9
CCn1cc(C(=O)NCCCN2CCCC(C)C2)c(=O)c2cc(S(=O)(=O)N3CCc4ccccc4C3)ccc21 (centres unmarked)	-64.2
O=C(CCC(=O)Nc1ccccc1)NNC(=O)CCc1ccccc1	13.6
COc1ccc(C(=O)C2CCCN(Cc3cccn3-c3ccccn3)C2)cc1F (centres unmarked)	-87.1
CCCCOc1ccc(Cc2c(COCC)[nH]c(=S)[nH]c2=O)cc1	13
CCOc1cccc(CN2CCN(CCc3ccccc3)C(CCO)C2)c1O (centres unmarked)	-20.1
Cc1cc(F)ccc1S(=O)(=O)Nc1ccc(O)c(Sc2ncn[nH]2)c1	20.6
COc1cc(C2C(C(=O)c3cccs3)=C(O)C(=O)N2c2cc(C)on2)ccc1O (centres unmarked)	2.84
Cc1sc2ncn(CC(=O)N3CCC(C(N)=O)CC3)c(=O)c2c1S(=O)(=O)N1CCOCC1	10.1
Cc1ccc(CSCc2ccc(C(=O)NCCCN3CCOCC3)o2)cc1	-21.2
CC(=O)NC(=S)Nc1ccccc1N1CCN(C(=O)c2ccccc2)CC1	10.6
CC(C)c1ccc(/C=C(\NC(=O)c2ccccc2)C(=O)NCCCn2ccnc2)cc1	-63.2
CC(C)C(=O)N1CCN(CCN=CC2=C(O)CC(c3ccco3)CC2=O)CC1 (centres unmarked)	14
CN1C(=O)N(c2nnc(C(C)(C)C)s2)C(=O)C1c1ccccc1 (centres unmarked)	14.2
